An excerpt weighted towards active compounds, which were near 13% of everything screened.
RAM inhibit – inhibitors of the yeast RAM network; S. cerevisiae dse1pr::URA3 reporter, 5-FOA growth OD615, 2 d; analog-sensitive cbk1-as2 kinase mutant strain; inhibition, % at 50 µM; hit rate 1.8% among 190,000; AID 868;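 active means inhibition above a set limit, 3 SD over mean compound inhibition, cut at about 8.4% in these data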;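 further: inhibition rescues growth on 5-FOA so higher OD means more RAM inhibition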
WT yeast gro inh – growth inhibition of WT yeast, mitochondrial fusion screen. mitochondrial fusion phenotypic screen, WT strain. inhibition, % at 10 µM. hit rate 2.1% among 190,000. AID 1362; in the data active means inhibition above about 58%; tested in S. cerevisiae
CHOP inh – inhibitors of CHOP induction in ER stress response | CHO-K1 CHOP-promoter luciferase, tunicamycin-induced, 15-18 h | inhibition, % at 10 µM | hit rate 3.8% among 220,000;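 active means compounds that reduced the stress-induced luciferase reporter signal by more than about 70% of percent inhibition, limit read from the data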
Lmaj promast – Leishmania major promastigote growth inhibition; Leishmania major promastigotes, resazurin fluorescence viability; hit rate 9% among 200,000; inhibition, % at 10 µM; in the data active means inhibition above about 50%;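 further: promastigotes grown with compound for 44 hours at 28 °C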
Each line names hits and unclear results; the compound was inactive in the other large screens; ! = a repeat was not active.

Cc1ccc([N+](=O)[O-])cc1S(=O)(=O)NCCc1c(C)[nH]c2ccccc12	Lmaj promast 96
CC(C)(C)NC(=O)C(c1c[nH]c2ccccc12)N(C(=O)Cn1nnc(-c2ccc(F)cc2)n1)c1cccc(O)c1 (stereo unspecified)	none
N#CC1(Cc2ccc([N+](=O)[O-])cc2)c2ccccc2C=CN1C(=O)c1ccccc1 (stereo unspecified)	Lmaj promast 51.1
O=[N+]([O-])c1cccc(/C=N/Nc2nc(N3CCCCC3)nc(N3CCCCC3)n2)c1	Lmaj promast 75.8
CCOc1ccccc1Nc1nc(-c2sc(NC(=O)c3ccc([N+](=O)[O-])cc3)nc2C)cs1	CHOP inh 82
O=C(N/C=C/c1ccc(Cl)cc1)NCc1ccc(Cl)cc1	Lmaj promast 60
Cc1cccc(C(=O)OCC(=O)NCCCc2ccccc2)c1	none
COC(=O)c1ccc(CSc2nnc(-c3c[nH]c4ccccc34)n2-c2ccccc2)cc1	none
COc1ccc(Cc2nnc(N/N=C/c3ccc(O)cc3O)[nH]c2=O)cc1OC	none
CCOc1cc(N2CCOCC2)c(OCC)cc1NC(=O)COC(=O)[C@@H]1CCCN1S(=O)(=O)c1ccccc1F	none
CCOC(=O)c1sc(NC(=O)CSc2nc3c(cc2C#N)CCCCCC3)c(C#N)c1C	CHOP inh 72
COC(=O)c1c(NC(=O)CSc2ncnc3c2cnn3-c2ccccc2Cl)sc2c1CCCC2	none
Cc1cc(C(=O)C(C)OC(=O)C2=NNC(=O)CC2)c(C)n1-c1ccc(OC(F)F)cc1 (stereo unspecified)	Lmaj promast 99
CC(C)Oc1ccc(/C=N/NC(=O)C2CCCN2S(=O)(=O)c2ccc(Cl)cc2)cc1 (stereo unspecified)	CHOP inh 79, Lmaj promast 60
CCc1nc(Sc2nnnn2-c2ccccc2)c2c3c(sc2n1)CCCC3	Lmaj promast 97.9
COc1cc(C(O)P(=O)(OCCC(C)C)c2ccc(N(C)C)cc2)cc(OC)c1OC (stereo unspecified)	none (no result: RAM inhibit, WT yeast gro inh, Lmaj promast)
COc1ccccc1/C=C/C1(C(=O)NC2CCCC2)CC(=O)N1c1ccc(F)cc1 (stereo unspecified)	Lmaj promast 85
Cc1ccc(Nc2nc(NCCCN3CCOCC3)nc(N)c2[N+](=O)[O-])cc1C	Lmaj promast 51.6
CC(C)C(=O)NNC(=O)c1ccccn1	none
C/C(=C\C(=O)c1ccccc1)Nc1ccc2c(c1)OCO2	none
COc1cc(CNCc2cccnc2)ccc1OCC(=O)NC1CCCCC1	Lmaj promast 86.0
CN(C)CCSc1nnc2[nH]c3ccccc3c2n1	none
CC1(C)Cc2cccc(C(=O)NC3CCN(Cc4ccccc4)CC3)c2O1	none (no result: RAM inhibit, WT yeast gro inh, Lmaj promast)
N#CCCN(C(=O)CSc1ccc2c(c1)OCCO2)c1ccc(F)cc1	Lmaj promast 87
CC(=O)c1ccc(NC(=S)Nc2cccc(Cl)c2C)cc1	none
c1ccc(Cn2nnc3c(N4CCN(Cc5ccc6c(c5)OCO6)CC4)ncnc32)cc1	none
FC(F)c1nc2ccccc2[nH]1	none
S=C(c1cn(CCOc2cccc3ccccc23)c2ccccc12)N1CCCC1	Lmaj promast 94.9
O=C(O)c1cccc(NC(CNS(=O)(=O)c2ccc(Cl)cc2)c2ccccc2)c1 (stereo unspecified)	none
COc1ccc(C(=O)C(CCC(CNC(C)(C)C)C(=O)c2ccc(OC)cc2)CNC(C)(C)C)cc1 (stereo unspecified)	Lmaj promast 100
CCOc1ccc2nc(NC(=O)c3cnc(C)cn3)sc2c1	none
CCn1nccc1C(=O)Nc1cc(Cl)ccc1Cl	none
Cc1ccc(C)c(NC(=S)Nc2ncccc2C)c1	WT yeast gro inh 67.8
COc1ccccc1CNc1cc(CSc2ccc(Cl)cc2)nc(C)n1	Lmaj promast 57.4
Fc1ccc(-c2csc3ncnc(Nc4ccc(N5CCOCC5)cc4)c23)cc1	Lmaj promast 65
CN(C(=O)COC(=O)/C=C/c1ccc(S(=O)(=O)N2CCc3ccccc32)cc1)C1CCS(=O)(=O)C1 (stereo unspecified)	none
c1ccc(Cc2ccc(OCCCNC3CCCC3)cc2)cc1	Lmaj promast 100
CC(=O)N1CCc2cc(Br)cc(S(=O)(=O)CCC(=O)N3CCN(c4ccccn4)CC3)c21	none
Cc1ccc2c(c1)C(c1ccc(F)cc1)N(C(=O)C1CC1)CC(=O)N2 (stereo unspecified)	none
N=c1c2c(n(Cc3ccc(Cl)cc3)c3c1CCC3)CCC2	WT yeast gro inh 62, Lmaj promast 99 (no result: CHOP inh)
CCOc1cc(CNC(CC)CO)ccc1OCC(=O)Nc1cccc(C(F)(F)F)c1 (stereo unspecified)	Lmaj promast 82
Cc1cnc(C(=O)OCC(=O)N(Cc2ccccc2)C(C)C)cn1	none
NC(=O)CSc1nc(-c2ccccc2)c(-c2ccccc2)o1	RAM inhibit 11
C=CCC(C(=O)OC)(C(=O)OC)c1ccc([N+](=O)[O-])cc1[N+](=O)[O-]	none
CCOc1ccc(NC(=S)Nc2ccc(OCC)cc2)cc1	none
CC1(C(=O)OCc2cc(=O)n3cc(Br)ccc3n2)CC1(Cl)Cl (stereo unspecified)	none
O=C(CNC(=O)c1ccc(N2C(=O)c3ccccc3C2=O)cc1)OCC(=O)c1ccccc1	Lmaj promast 62.3
Cc1ccc(Cl)cc1NC(=O)COC(=O)C12CC3CC(CC(C3)C1)C2	CHOP inh 79!
COc1ccc(OC)c(C2C=C(C34CC5CC(CC(C5)C3)C4)NC(=S)N2)c1 (stereo unspecified)	WT yeast gro inh 76, Lmaj promast 99
O=C(O)COc1ccccc1/C=N/NC(=O)CN1CCN(Cc2ccc(Cl)cc2)CC1	none (no result: RAM inhibit, WT yeast gro inh, Lmaj promast)
COc1cc(CN2CCNC(=O)C2CC(=O)N2CCCO2)cc(OC)c1 (stereo unspecified)	none
Cc1ccc(-c2nc3ccccc3[nH]2)cc1NC(=O)c1sc2cc(Cl)ccc2c1Cl	none
O=C1OCC/C1=C\c1ccc2c(c1)OCO2	none (no result: RAM inhibit, WT yeast gro inh, Lmaj promast)
CO/N=C/c1c(-c2ccc(Cl)cc2)nc2cc(C)ccn12	Lmaj promast 61
Cc1ccc(NS(=O)(=O)c2cccc(C(=O)N/N=C/c3c(C)nn(-c4ccccc4)c3N3CCCC3)c2)c(C)c1	Lmaj promast 64
Cc1ccc(Cn2nc3c(cc2=O)CCc2ccccc2-3)cc1	WT yeast gro inh 73.8
O=C(Cc1ccc(Cl)cc1)Nc1ccc2c(c1)C(=O)NC2=O	none
CCOC(=O)C1(CCCc2ccccc2)CCN(Cc2cn(CC)nc2C)CC1	Lmaj promast 84
COc1ccc(C(CC(=O)NCc2ccccc2)Sc2n[nH]c(-c3ccc(Cl)cc3)n2)cc1 (stereo unspecified)	RAM inhibit 8.7, Lmaj promast 52
C#CCn1c(=NC(=O)c2ccc(S(=O)(=O)N3CCCc4ccccc43)cc2)sc2cc(S(N)(=O)=O)ccc21	Lmaj promast 100
CCN(Cc1ccccc1)c1ccc(/C=N/NC(=O)c2cccc(S(=O)(=O)N3CCOCC3)c2)cc1	Lmaj promast 91
COC(=O)c1ccc(NC(=O)Nc2ccc(F)c(Cl)c2)cc1	WT yeast gro inh 62, CHOP inh 86
O=C(c1cc(F)c(F)cc1Cl)N1CCN(c2ccc([N+](=O)[O-])c3ncccc23)CC1	Lmaj promast 57
CCCCCCCC(=O)NC(Nc1ccc(S(N)(=O)=O)cc1)C(Cl)(Cl)Cl (stereo unspecified)	none
C=CCn1c(SCC(=O)c2[nH]c(C)c(C(C)=O)c2C)nnc1-c1ccncc1	none
CCOC(=O)c1c(C)n(CC(O)CN(CC)CC)c2cc(Br)c(OC)cc12 (stereo unspecified)	Lmaj promast 89.2
CCc1ccccc1NC(=O)CN(C)C(=O)CSc1nnc(Nc2cccc(C)c2)s1	none
CNc1nc(C)c(C(=O)c2ccc(Cl)cc2)s1	none
COc1ccccc1C(=O)Nc1nc2cc3c(cc2s1)OCCO3	Lmaj promast 75
Cc1c(S(=O)(=O)Nc2ccc3c(c2)OCCO3)c(=O)n(C)c(=O)n1C	none
Nc1ccc2oc(-c3ccccc3Cl)cc(=O)c2c1O	none
CCOCCCn1c(C)nc2c[n+](CC(=O)c3ccc4ccccc4c3)cc(Br)c21	none (no result: RAM inhibit, WT yeast gro inh, Lmaj promast)
Cc1cc(C)nc(NS(=O)(=O)c2ccc(NC(=O)CSc3ncn[nH]3)cc2)n1	none
CCc1cc2c(=O)c(-c3cnn(-c4ccccc4)c3)c(C)oc2cc1OCC(=O)Nc1cccc(C)c1	CHOP inh 94, Lmaj promast 66
O=C(C(c1ccccc1)c1ccccc1)N1CCN(CCN2C(=O)c3cccc4cccc(c34)C2=O)CC1	none
O=C(Oc1ccc2c(-c3ccccc3)cc(=O)oc2c1)c1cccs1	none

Source: PubChem
